Measurements taken from PubChem BioAssay AID602440 (Sanford-Burnham Center for Chemical Genomics, 2012).
The whole screen tested about 360,000 compounds, of which about 2,300 (0.64%) were called active. The entries come from a sample that favours actives as a whole. Values without a mark were called inactive. No stated cut-off is given here; in the data, active means inhibition mostly above about 40% (no sharp cut-off); inactive means mostly below about 27%.

Target: Sentrin-specific protease 8 (Homo sapiens) (UniProt Q96LD8)
Assay: blockers of SENP8 deneddylase activity – biochemical, fluorescence, Nedd8 protein substrate, uHTS, primary screen (AID 602440)
Conditions: recombinant SENP8, Nedd8 substrate fluorescence; at 20 µM; hits give high values

Chain of Sentrin-specific protease 8 (Homo sapiens) (Q96LD8 whole entry, looked up): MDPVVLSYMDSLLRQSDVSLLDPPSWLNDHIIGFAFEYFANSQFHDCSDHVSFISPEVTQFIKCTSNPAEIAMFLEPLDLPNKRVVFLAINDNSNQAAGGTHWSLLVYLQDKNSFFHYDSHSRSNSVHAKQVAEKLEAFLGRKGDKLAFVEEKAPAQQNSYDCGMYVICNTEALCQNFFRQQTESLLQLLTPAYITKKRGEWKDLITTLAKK

SMILES | inhibition
O=C(/C=C/c1cccs1)NCc1cccnc1 | -2.1%
COc1cc(NC(=O)COC(=O)c2ccc([N+](=O)[O-])s2)cc(OC)c1OC | 26.8%
Cc1ccc2c(=O)cc(C(=O)NCCc3ccc(S(N)(=O)=O)cc3)oc2c1C | 12.8%
O=C(CN(C(=O)c1nsc(Cl)c1Cl)c1cccc(F)c1)NC1CCCC1 | 4.4%
CC(C)CCNC(=O)C1CCC(CNc2c(N3CCC(C)CC3)c(=O)c2=O)CC1 (stereo unspecified) | 42.8% (active)
O=C(c1ccccc1)c1ccc(OC(=O)N2CCCC2)cc1 | 22.4%
CCC(=O)c1ccc(OCC(=O)OCC(=O)N2CCc3ccccc3C2)cc1 | 18.9%
CCOc1ccc(S(=O)(=O)N2CCN=C2Cc2ccccc2)cc1C | 23.3%
COc1cc(C(=S)N2CCOCC2)cc(OC)c1OC(=O)c1cc([N+](=O)[O-])c(C)c([N+](=O)[O-])c1 | 27.5%
COc1ccc(-c2nnco2)cc1OC | 41.5% (active)
OC1CSc2nc3ccccc3n2C1 (stereo unspecified) | 9.1%
CCc1ccc(-c2nnn(Cc3nn[nH]n3)n2)cc1 | 41.5% (active)
N#Cc1ccc(C(C(=O)NCc2ccccc2)n2c(=O)c(-c3ccco3)nc3ccccc32)cc1 (stereo unspecified) | -432%
Oc1ccc(N=Cc2sc3ccccc3c2Cl)cc1 | 87.5% (active)
Nn1cnnc1N/N=C/c1cc([N+](=O)[O-])c(Cl)cc1Cl | 51.7% (active)
COc1cccc(N2CC(C(=O)NCc3n[nH]c(=O)c4ccccc34)CC2=O)c1 (stereo unspecified) | -0.8%
CC(C)[C@H](NC(=O)N1CC(=O)Nc2ccccc21)C(=O)N[C@@H](Cc1c[nH]c2ccccc12)C(=O)O | 57.9% (active)
O=C(Nc1ccccc1C(F)(F)F)N1CCCC1c1cccnc1 (stereo unspecified) | 6.2%
O=C(Nc1ccccc1C(=O)N1CCOCC1)C1CCC(=O)N1C1CCCC1 (stereo unspecified) | 7.7%
O=C(OCC(=O)c1cccs1)c1ccc([N+](=O)[O-])o1 | 29.2%
OC(c1ccccc1)C(CN1CCOCC1)c1ccccc1 (stereo unspecified) | 9.9%
Cc1ccc(S(=O)(=O)N[C@H](CO)C(C)C)cc1 | 11.7%
Cc1ccc(C(=O)N2CC(=O)Nc3ccc(F)cc3C2c2ccc(F)cc2)cc1 (stereo unspecified) | 4.1%

SMILES | inhibition
Cc1ccc(C(=O)COC(=O)CCCC(=O)NC2CCCCC2)cc1[N+](=O)[O-] | 19.6%
CN(Cc1ccccc1)C(=O)CCNC(=O)Cn1cnc2ccccc2c1=O | 16.4%
CCN1N=C(c2ccccc2)CCC1=O | 8.8%
CS(=O)(=O)N1CCN(c2ccc(C(=O)NC3C4CC5CC(C4)CC3C5)cc2[N+](=O)[O-])CC1 (stereo unspecified) | 13.8%
CN1C(=O)/C(=C/C=C2\SCCN2C)OC1=S | 43.8% (active)
CCCCCCCCCCCCCCCC(=O)OC/C=C(C)/C=C/C=C(C)/C=C/C1=C(C)CCCC1(C)C | 40.9% (active)
COC(=O)C(C)N=Cc1ccccc1 (stereo unspecified) | 0.2%
COc1ccccc1C(=O)NC(=S)Nc1ccc(N2CCOCC2)cc1 | 14.8%
COc1c(F)c(F)c(C(=O)O)c(Nc2ccccc2C)c1F | 4.1%
Cc1cc(C)c(/C=C2\C(=O)Nc3ccccc32)[nH]1 | 59.5% (active)
Cc1cc(F)ccc1NC(=S)NCCc1ccccc1 | 8%
Cc1sc2ccccc2c1CNC[C@H]1O[C@@H](n2ccc(=O)[nH]c2=O)[C@H](O)[C@@H]1O | 50.2% (active)
CN(C)S(=O)(=O)c1cc(C(=O)Nc2ccn(C)n2)c(Cl)cc1Cl | 19.3%
COc1cccc(Nc2nnc(SCC(=O)N3CC(=O)Nc4ccccc43)s2)c1 | -6.6%
Cc1ccc(-n2nc3c(=O)n(C(C)C(=O)NCc4ccc5c(c4)OCO5)nc(C)c3c2C)cc1 (stereo unspecified) | 3.2%
Cc1cc(C)cc(N(CC(=O)NC2CCCC2)C(=O)CCC(=O)Nc2nccs2)c1 | 10.9%
CN(CC(=O)Nc1ccc(F)cc1)C(=O)c1ccc(-c2ccc(Cl)cc2)o1 | -23.1%
CN(C)c1ccc(/C=C/C(=O)c2ccc(O)cc2)cc1[N+](=O)[O-] | 47.5% (active)
Nc1ncnc2c1ncn2[C@@H]1O[C@H](C(=O)N2CCCN(Cc3ccccc3F)CC2)[C@@H](O)[C@H]1O | 18.2%
NN=C(NN=Cc1ccccc1)c1ccccc1 | 49.4% (active)
Oc1cccc(C2c3[nH]c4ccccc4c3CCN2Cc2cnn(-c3ccccc3)c2)c1 (stereo unspecified) | -56.9%
COc1cccc(CC2(CO)CCCN(Cc3ccc(OC(F)F)cc3)C2)c1 (stereo unspecified) | 10.3%
CCOc1ccc(C(C)NC(=O)CN2C(=O)NC3(CCCCC3)C2=O)cc1OCC (stereo unspecified) | 4.1%

SMILES | inhibition
CN(C)c1nc(NN)nc(Nc2ccc(F)cc2)n1 | 12.3%
C/C=N/NC(=O)CCCC(=O)N/N=C/C | 6.6%
CC1(C(=O)Nc2cccc3c2CCCC3)CCN1C(=O)CCc1ccc(Cl)cc1Cl (stereo unspecified) | 10.4%
CCN(CC)S(=O)(=O)c1ccc2c3c(cccc13)C(=O)S2 | -49.2%
CN(C)c1ccc(Nc2c3c4c(cccc4n(C)c2=O)C(=O)c2ccccc2-3)cc1 | 52.7% (active)
CC1CC2=C(CC1/C=N/NC(N)=S)C(C)(C)CCC2 (stereo unspecified) | 12.2%
COc1cccc(N(Cc2nnc3n2CCCCC3)C(=O)Nc2ccccc2F)c1 | 9.7%
Cc1cccc(OCC(=O)NC(=S)Nc2ccccc2N2CCOCC2)c1 | 43.3% (active)
CC(=O)NNc1cc(=O)c2c(=O)n(C)c(=O)n(C)c2[nH]1 | 15.9%
O=C(COC(=O)c1ccc2ncsc2c1)Nc1ccc(Cl)cc1 | -18.6%
O=C(CCN1CCCCC1)Nc1ccc(F)c(F)c1 | 19.3%
Cc1ccc(-c2nn(-c3cccc(F)c3)cc2CNCCc2ccncc2)o1 | -178%
Cc1ccc(C(=O)Nc2c(-c3ccccc3)[nH][nH]c2=O)cc1 | 12.1%
O=C(NNc1nc(N2CCCC2)nc(N2CCCC2)n1)c1ccccc1 | 5.2%
COc1ccc(C(=O)NC(=S)N2CCNC(=O)C2CC(=O)OC(C)C)cc1 (stereo unspecified) | -6.1%
Cc1ccc(NC(=O)CCN2C(=O)c3ccccc3C2=O)cc1C | 14.4%
COC(=O)CN1C(=O)C(C)(C)Oc2ccc(C(=O)Nc3cccc(OC)c3)cc21 | 1.3%
CCCN1C(=O)C(Cc2nc3ccccc3c(=O)n2-c2ccccc2)c2cc(C)ccc21 (stereo unspecified) | 12.4%
CCN(CC(=O)NC(C)C)C(=O)c1cc(S(=O)(=O)N2CCCCC2)ccc1N1CCCCC1 | 2.8%
N#Cc1c(N)nc2c3c(sc(=N)c2c1N)NC(=O)CC3c1ccccc1Cl (stereo unspecified) | -174%
Cc1c(NC(=O)Nc2cccc([N+](=O)[O-])c2)c(=O)n(-c2ccccc2)n1C | 9.3%
CC/C(=N/Nc1ccccc1)c1cnnc(SC)n1 | 61.2% (active)
COc1cc(C(=S)N2CCOCC2)cc(OC)c1OC(=O)c1cc([N+](=O)[O-])cc([N+](=O)[O-])c1 | 40.9% (active)

SMILES | inhibition
COc1cc(C(=S)N2CCOCC2)cc(OC)c1OC(=O)c1ccc([N+](=O)[O-])cc1[N+](=O)[O-] | 11.9%
CCOc1c(Br)cc(/C=C2\C(=O)N(CCC#N)N=C2C)cc1OC | 50.8% (active)
Nc1c(C(=O)c2cccs2)sc2nsc(SCCN3CCCCC3)c12 | 16.8%
Cc1ccc(CNS(=O)(=O)CCNC(=O)c2ccccc2)cc1 | 5.7%
CCN(CC(=O)NC1CCS(=O)(=O)C1)S(=O)(=O)c1ccccc1 (stereo unspecified) | 3.6%
COc1ccc(NC(=O)CSc2nncc(=O)n2N)cc1OC | 8%
COC(=O)C(C)n1cnc2c(nnn2-c2ccc(F)cc2)c1=O (stereo unspecified) | 4.4%
COc1ccccc1C1SCCN1C(=O)c1ccc([N+](=O)[O-])cc1 (stereo unspecified) | 8.4%
CCC(C)NC(=O)c1ccc(NC(=O)CC2SC(N3CCCCC3)=NC2=O)cc1 (stereo unspecified) | 0.4%
O=C(NCCCc1ccccc1)C1CCC(CNc2c(N3CCCCC3)c(=O)c2=O)CC1 (stereo unspecified) | 23.4%
Cc1c(CC(=O)N2CCN(C(=O)C3COc4ccccc4O3)CC2)c(=O)oc2c(O)c(O)ccc12 (stereo unspecified) | -291%
CN(C)c1ccc(S(=O)(=O)NCC(=O)NCC2CCCCC2)cc1[N+](=O)[O-] | 11.6%
O=[N+]([O-])c1ccc(N2CCN(c3ccc(O)cc3)CC2)c(Cl)c1 | 26.5%
CCCCOc1ccc(C(=O)NCC(=O)OCC(=O)N2CCN(S(=O)(=O)c3ccc(C)cc3C)CC2)cc1 | 7.7%
OC(COCC1COc2ccccc2O1)CN1CCN(c2ccc(F)cc2)CC1 (stereo unspecified) | 16.7%
Cc1cc(C)nc(SCc2nnc(SCC(=O)OC3CCCCC3)o2)n1 | 6.5%
COC(=O)[C@]12CCCCC=C1N(Cc1ccc3c(c1)OCO3)C(=O)[C@H](CC(=O)NCc1cccs1)C2 | 19.5%
O=[N+]([O-])c1ccccc1NCc1ccccc1Cl | 46.6% (active)
CC1(C)C2CCC1(C)C(OC(=O)CCn1ccnc1)C2 (stereo unspecified) | 22.1%
COC(=O)c1ccccc1NC(=O)c1cncc(Br)c1 | 3.1%
CN1C2CCC1CC(NC(=O)c1ccc([N+](=O)[O-])cc1)C2 (stereo unspecified) | 17.8%
NC(=O)C1CC=CCC1C(=O)OCC(Cl)=C(Cl)Cl (stereo unspecified) | 1.1%
